The inhibition is the drop in the measured response relative to a control, in per cent.

SMILES strings stand for the structures. Out of some 290,000 compounds screened, about 2,600 (0.9%) were called active. The sample holds actives, similar compounds and a random draw of the others, so the mix is not that of the screen. A number with no mark means an inactive call.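 Rule for the calls: active = inhibition above the mean of all tested compounds plus 3 SD, cutoff set per screening run (cut at about 7.5% in these data); inactive = the rest.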

The assay relates to VIM-2 metallo-beta-lactamase (Pseudomonas aeruginosa). Description: VIM-2 metallo-beta-lactamase inhibitors, primary screen, biochemical, epi-absorbance readout, Pseudomonas aeruginosa enzyme (AID 1527).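 Note: red hydrolysis product quenches plate fluorescence so inhibitors raise well fluorescence; 0% = enzyme with DMSO and 100% = DMSO without enzyme.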 As to conditions: purified VIM-2, nitrocefin hydrolysis, epi-absorbance fluorescence; at 5.6 µM; hits give high values.
Consider `NC(=O)c1cc2ccccc2o/c1=N/NC(=O)c1cccc(F)c1`, for which the inhibition was -3.88%.

As to `COc1ccc(Br)cc1CN1CCN(C(=O)c2cccc(OC)c2OC)CC1`, the inhibition was -0.04%.

Consider `CCc1cc(=O)oc2cc(C)cc(OC(C)C(=O)O)c12` (centres undefined), for which the inhibition was -2.35%. The result for `COc1cc(NC(=O)CCNC(=O)Cn2ccc3ccccc3c2=O)cc(OC)c1OC` reads -1.82%. In the case of `COc1cc(-c2cc(C(=O)OCC(=O)Nc3ccc4c(c3)OCO4)c3ccccc3n2)cc(OC)c1OC` it was 2.83%; in that of `NC(=O)c1ccc(NC(=O)COC(=O)c2c3c(nc4ccccc24)/C(=C\c2ccc4c(c2)OCO4)CCC3)cc1`, 20.7% (active); in that of `O=C1c2ccccc2C(=O)N1c1cccc2ccccc12`, -0.93%.

As to `CCOC(=O)N1CCN(C(=O)C2CCN(c3ncnc4c3sc3cccc(F)c34)CC2)CC1`, the inhibition is 17.8% (active).

`Cc1c(C=O)c2ccccc2n1CCOc1ccccc1`: the inhibition was -0.2%. In the case of `Cc1cc(C)c2nc(SCCC#N)nc(C)c2c1` it was 0.46%; in that of `CCNC(=O)c1c(O)c2cccc3c2n(c1=O)CC3`, 1.77%; in that of `CNC(=O)c1ccsc1NC(=O)c1ccc(S(=O)(=O)N2CCc3ccccc32)cc1`, -1.27%.

Consider `CCN(CC)c1ccc2cc(C(N)=O)/c(=N\NC(=O)c3ccncc3)oc2c1`, for which the inhibition is 17.2% (active). In the case of `O=C(Nc1nc2ccccc2s1)c1ccc2c(c1)OCO2` it was -3.05%; in that of `COc1cccc(C(=O)OCc2cc(=O)oc3c(C)c(C)ccc23)c1OC`, 8.21% (active).

Regarding `CN(C)CCCN(C(=O)c1ccc(S(=O)(=O)N2CCCc3ccccc32)cc1)c1nc2ccc(F)cc2s1`, the inhibition is -1.07%. The result for `Cc1nnc(SCC(=O)NCc2cccs2)[nH]c1=O` reads -0.38%; that for `CN(C(=O)c1cccc([N+](=O)[O-])c1)c1ccccc1C(=O)NCc1ccccc1`, -1.36%.

`COc1ccc(CCNC(=O)c2ccc3c(c2)NC(=O)C(N2CCOCC2)S3)cc1OC` (centres undefined): the inhibition was 0.07%. For `COc1cccc2c(=O)n(CC(=O)N3CCCCCC3)ccc12`, the inhibition was 1.04%. In the case of `Cc1cc([N+](=O)[O-])c(-c2ccc(/C=N/n3cnnc3)o2)cc1Cl` it was 40.1% (active); in that of `CCCc1ccc(OCC(=O)NNC(=S)NC(=O)c2ccco2)cc1`, -2.04%; in that of `CN(C)c1cc(-c2ccc(F)cc2)oc(=O)c1Cl`, -0.81%. The result for `COC(=O)CN1C(=O)[C@H]2[C@@H](C3CC3)N3C(=O)CN(Cc4ccc(-c5ccccc5)cc4)C(=O)[C@@]3(Cc3ccccc3)[C@H]2C1=O` reads -2.72%; that for `O=C(Nc1ccc(N2CCOCC2)c(Cl)c1)c1ccc(S(=O)(=O)N2CCOCC2)cc1`, -1.9%. `Cc1cc(C)c2c(n1)nn1c(-n3ccnc3)cc(C)nc21`: the inhibition was 5.51%. For the molecule `Cc1cc(C)n2nc(C(=O)NC(C)(C)C)nc2n1`, the inhibition is -3.78%. In the case of `CN(C)c1ccc(CNC2C3CC4CC(C3)CC2C4)cc1` (centres undefined) it was -1.88%; in that of `Brc1cc(/C=N/n2cnnc2)oc1Br`, -2.87%. For `CCc1cc(=O)oc2cc(C)cc(OCC(=O)N3CCC[C@@H]3C(=O)O)c12`, the inhibition is 14.5% (active).

Consider `O=C(CN1CCN(S(=O)(=O)c2cc(Cl)ccc2Cl)CC1)c1ccc(O)c(O)c1`, for which the inhibition is 2.29%. In the case of `CCOCCn1c(-c2ccccc2)nc2ccccc21`, the inhibition was -2.42%. For `Cc1ccc2nc(Nc3ccccc3)cc(C)c2c1`, the inhibition is 0.49%. In the case of `CCC1CCCCN1CCCNC(=O)C1CCC(Cn2c(=O)[nH]c3ccccc3c2=O)CC1` (centres undefined) it was -4.77%. The result for `COc1cccc(N(C(=O)c2snc(C(N)=O)c2N)C(C(=O)NCC2CCCO2)c2c[nH]c3ccccc23)c1` (centres undefined) reads -0.46%. The result for `COc1cc(S(=O)(=O)N(Cc2cccs2)C2CC2)ccc1-n1cnnn1` reads -1.52%. Consider `CCN1CCN(c2ccc(NC(=O)c3cnccn3)cc2)CC1`, for which the inhibition was 11.1% (active).

For `Cc1nc(N)nc(SCc2ccc([N+](=O)[O-])cc2)c1N`, the inhibition was -0.52%. In the case of `O=C1c2ccccc2C(=O)c2c1cccc2N1CCN(Cc2ccccc2)CC1` it was -2.44%. In the case of `O=Cc1c(Nc2ccccc2Cl)nc2ccccn2c1=O` it was 0.26%.

Consider `C[C@@H](Nc1nc(-c2ccccc2)nc2c1oc1ccccc12)C(=O)O`, for which the inhibition was -1.13%.

Regarding `COCCNC(=O)c1ccccc1NS(=O)(=O)c1ccc(C)c([N+](=O)[O-])c1`, the inhibition was 0.45%. In the case of `Cc1cc(=O)oc2ccc(OCC(=O)O)cc12` it was -3.22%; in that of `CC1CCCC(C)N1CCCNC(=O)c1cc2c(=O)n(C)c3ccccc3c2n1C` (centres undefined), 21.7% (active).

`Cc1ccc(NS(=O)(=O)c2ccc3c(c2)NC(=O)CO3)cc1`: the inhibition is -3.86%. In the case of `S=c1[nH]nc(COc2ccccc2)n1-c1ccccc1` it was -1.69%; in that of `CC1CCN(CCCn2c(SCC(=O)NC3CCCC3)nc3ccccc3c2=O)CC1`, -1.12%.

As to `O=C(NCCCc1ccccc1)C1CCC(=O)N(CCc2ccc(Cl)cc2)C1` (centres undefined), the inhibition was -1.97%. In the case of `CCCc1ccc(OCCNC(=O)c2ccccc2Br)cc1` it was -1.47%; in that of `COc1cc(/C=C2\SC(=O)NC2=O)ccc1OCc1ccc(Cl)nc1`, -1.77%. On to `O=C(Nc1nnc(C2CC2)s1)c1cc(Cl)sc1Cl`, for which the inhibition was -3.26%.

`COC(=O)c1ccccc1NC(=S)NC(=O)c1ccccc1F`: the inhibition is -1.44%. The result for `C=CCOc1cccc(C2NC(=O)c3ccccc3O2)c1` (centres undefined) reads -2.16%. On to `C=CCOCCN(C)C1=NS(=O)(=O)c2ccccc21`, for which the inhibition is -0.19%. Consider `COc1cc(/C=C2/SC(=S)N(Cc3ccccc3)C2=O)cc(OC)c1O`, for which the inhibition was 7.8% (active). In the case of `Cc1ccc(Nc2c3c(nc4ccccc24)CCC3)cc1` it was 5.26%. In the case of `Cc1ccc(C)c(CN2CCC(CNC(=O)Nc3ccc(C)c(F)c3)CC2)c1` it was -1.95%; in that of `CCOCCCNc1c(CC)c(C)c(C#N)c2nc3ccccc3n12`, 12.7% (active); in that of `Cc1cc(=O)oc2c(C(=O)c3ccccc3)c(OCC(N)=O)ccc12`, -0.26%.

Consider `COc1ccc(S(=O)(=O)N2CCN(C(=O)N(C)C)C2C)cc1` (centres undefined), for which the inhibition is -2.86%. The result for `Clc1ccc(C2=CSC3=Nc4cccc5cccc(c45)N23)cc1` reads 1.95%.

For the molecule `CCC1CCCCN1CCCNC(=O)c1cc2c(Cl)nc3ccccc3c2s1` (centres undefined), the inhibition is 19.5% (active).

In the case of `CCc1nn(CC(=O)N2CCN(CC)CC2)c(=O)c2cccn12`, the inhibition is -0.45%. The result for `CCn1ccnc1CNC(=O)CC1C(=O)NCCN1Cc1ccc(F)cc1Cl` (centres undefined) reads -4.36%. For the molecule `Cc1ccccc1-n1cc(CNC(=O)C2CCC(=O)N(C3CC3)C2)cn1` (centres undefined), the inhibition was -2.92%.

As to `CCn1c(SCc2cccc(C(=O)O)c2)nnc1-c1ccc(Cl)cc1`, the inhibition was -1.15%. The result for `COc1ccc(CNC(=O)c2cc(C(=O)C3CC3)c[nH]2)cc1` reads -2.31%. The result for `Cc1cc(OCC(=O)NC2CCN(C)CC2)ccc1[N+](=O)[O-]` reads 9.4% (active); that for `Fc1ccc(-c2ccc(-c3nn4c(-c5ccco5)nnc4s3)o2)cc1`, -1.72%. In the case of `Cc1ccc(-n2c(C)cc(C(=O)CSc3nnc4ccccn34)c2C)cc1` it was 1.89%. For the molecule `COc1ccc(OCC(=O)NCCS(=O)(=O)N2CCN(c3ccc(F)cc3)CC2)cc1`, the inhibition was -1.58%. For `CCOc1cccc(-c2nn3c(-c4ccccn4)nnc3s2)c1`, the inhibition is 1.31%. The result for `O=C(COc1ccc(-n2cnnn2)cc1)Nc1ccccc1Cl` reads 0.31%. As to `CC1CCCCC1NC(=O)CCS(=O)(=O)c1ccc2c(c1)NC(=O)CO2` (centres undefined), the inhibition is -1.17%. Regarding `CCc1cc(=O)oc2c(C)c(OCC(=O)NCCN3CCOCC3)ccc12`, the inhibition is 6.89%. The result for `CCOC(=O)c1sc(NC(=S)n2cc(C)cn2)c(C(=O)OCC)c1C` reads -2.26%; that for `O=c1[nH]c2c(c(=O)n1Cc1ccccc1)CCC2`, -3.01%; that for `COc1ccccc1CNC(=O)C1CCN(C(=O)[C@@H]2Cc3ccccc3CN2)CC1`, -1%. Consider `O=C(NC(=S)Nc1ccccc1C(=O)O)c1ccc(-c2ccc(Br)cc2)o1`, for which the inhibition is 19.4% (active).

Regarding `COc1ccc(Cl)cc1C(=O)NNC(=O)c1nc2nc(C)cc(C)n2n1`, the inhibition is 10.3% (active). The result for `O=C1/C(=C/c2ccc3c(c2)OCO3)Oc2cc(OCC(=O)N3CC(O)C[C@H]3C(=O)O)ccc21` (some centres undefined) reads -0.7%; that for `CN1CCN(c2ccc(NC(=O)COc3ccc(Cl)cc3Cl)cc2)CC1`, 11.7% (active). In the case of `COc1ccc(OCCn2ccnc2C)cc1` it was 0.01%. As for `CCC(c1nnnn1C(C)(C)C)N(Cc1cc2cccc(C)c2n2nnnc12)C1CCCC1` (centres undefined), the inhibition was -3.3%. Turning to `Cn1c(C(=O)NCCCN2CCN(c3cccc(Cl)c3)CC2)cc2c(=O)n(C)c3ccccc3c21`, the inhibition is -1.03%. The result for `c1ccc(-c2nccc(-c3ccc(-n4cnc5ccccc54)cc3)n2)nc1` reads 59.9% (active); that for `Cc1cc(N2CCN(c3ccccc3)CC2)nc(N2CCOCC2)n1`, -1.05%. The result for `COc1cc(OC)c(NS(=O)(=O)c2cn(C)cn2)cc1Cl` reads -2.52%; that for `CCC(=C/c1sc2ccc3ccccc3c2[n+]1C)/C=C1\Sc2ccc3ccccc3c2N1C`, 18.2% (active). In the case of `Cn1c2ccccc2c(=O)c2c(O)cccc21` it was 16.8% (active).

Take `CC1(C)Cc2c(sc(NC(=O)C(=O)NCC3CCCO3)c2C(=O)O)CO1` (centres undefined): the inhibition is -1.53%. The result for `Cc1noc(C)c1CSCC(=O)N(CCC(C)C)c1c(N)n(Cc2ccccc2)c(=O)[nH]c1=O` reads -3.06%; that for `Cc1ccc(Oc2ccc3c(c2)C(=O)N(c2cccc4cccnc24)C3=O)cc1`, 30.9% (active). In the case of `Cn1c(C(=O)N2CCC(C(N)=O)CC2)cc2c(=O)n(C)c3ccccc3c21` it was 2.96%.
